JMJD2A Tudor inh: blocks the human JMJD2A Tudor domain; AlphaScreen JMJD2A-Tudor / H3K4me3 peptide binding; Potency, µM (top dose mostly 114 µM), usual class: inhibitors; 390,000 tested, 4.4% active; AID 504339; O75164; further: nearly all actives have a fitted effect of over 50% in size
L3MBTL1 block: blocks human L3MBTL1. Potency, µM (series often up to 57.1 µM), hits mostly inhibitors. AlphaScreen L3MBTL1–H3K9me1 peptide binding. 230,000 tested, 0.66% active; further: nearly all actives have a fitted effect of over 60% in size
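L3MBTL1 50 nM + b-AHA-H3(1-15)K9me1 75 nM, 30 min RT; compound added, 30 min RT; streptavidin donor/Ni-chelate acceptor beads 10 ug/mL each final, 30 min RT dark; AlphaScreen read.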
G9a block: G9a (human) methyltransferase inhibition. Q96KQ7. G9a H3K9 monomethylation, AlphaScreen, 2 h. Potency, µM (series often up to 102 µM), most hits filed as inhibitors. 350,000 tested, 8.8% active; further: nearly all actives have a fitted effect of over 75% in size
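G9a (20 nM) preincubated 15 min RT with compounds, then 500 nM biotinylated H3K9 peptide and 20 uM SAM added; 2 h RT reaction. Monomethyl-H3K9 product detected by AlphaScreen with anti-H3K9me1 antibody, streptavidin donor and anti-rabbit IgG acceptor beads.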
HP1b chromo inh: blocks HP1-beta chromodomain binding to methylated histone tails. AlphaScreen HP1-beta / biotin-H3K9me3 peptide binding. Potency, µM (series often up to 114 µM), most hits filed as inhibitors. 390,000 tested, 0.56% active. AID 540317; further: nearly all actives have a fitted effect of over 70% in size
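AlphaScreen: HP1-beta (50 nM) preformed 30 min with biotin-H3(1-18)K9me3 peptide (50 nM) in PBS pH 7.4, 0.01% Tween-20. Compound added for 30 min at RT, then streptavidin donor/nickel chelate acceptor beads (10 ug/mL) for 30 min.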
BAZ2B block: blocks human BAZ2B; AID 504333; Q9UIF8; 360,000 tested, 4.4% active; Potency, µM (titrated, usually from 114 µM), most hits filed as inhibitors; AlphaScreen BAZ2B-H3K14Ac peptide displacement; further: nearly all actives have a fitted effect of over 60% in size
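Protein-peptide AlphaScreen: BAZ2B 50 nM, b-H3K14Ac 50 nM, 1x PBS pH 7.4 + 0.01% Tween-20. Preincubation 30 min RT; cpd 30 min RT (top 110 uM); beads 20 min RT, light-protected.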
Numbers stand for hits; - = inactive; ? = inconclusive; . = no result given; ! = a repeat was not active; [ ] = remark or other dose. An excerpt weighted towards active compounds, which were near 11% of everything screened. The call rests on the fitted dose curve; in most records, active means well fitted inhibition curve with a large enough effect; inconclusive means small, poorly fitted or top-dose-only effect; inactive means no such curve, though single readings can be large or run the other way.

SMILES | JMJD2A Tudor inh | L3MBTL1 block | G9a block | HP1b chromo inh | BAZ2B block
COc1cc(/C=C(/C#N)c2nc(-c3cc4ccccc4oc3=O)cs2)cc([N+](=O)[O-])c1O | . | - | 3.2µM | . | ?
N[C@@H](Cc1ccccc1)c1nnc2sc(SCc3ccccc3)nn12 | ? | -[11.4 µM] | 7.1µM | - | ?
O=C(O)c1cccc(-n2c(-c3cnccn3)n[nH]c2=S)c1 | - | - | 10µM | - | ?
CC(C)Oc1ccc(OCCn2c(S(=O)(=O)O)nc3c(N)ncnc32)cc1 | - | . | ? | - | -
O=C(Nc1ccc(S(=O)(=O)Nc2cnc3ccccc3n2)cc1)c1cc(F)c(F)cc1Cl | 79µM | . | - | - | -
Cc1ccc(C(=O)c2c(C)oc3c2C(=O)C(=O)c2ccccc2-3)cc1 | 44.7µM | ? | ? | 17.8µM | 31.6µM
COc1ccc(CN2CCN(C(=O)c3ccco3)CC2)cc1 | - | - | - | - | -
CCOc1ccc(NC(=O)Cn2nc3c(cc2=O)CC(C)CC3)cc1 (stereo not given) | - | . | - | - | -
CC(=O)Nc1ccc(NC(=O)c2cccc(-c3cc4ccccc4oc3=O)c2)cc1 | - | - | - | - | -
CCOc1ccc(NC(=O)CSc2nnc(-c3ccc(C)cc3)c(-c3ccc(C)cc3)n2)cc1 | ? | . | - | - | -
C#CCOCCOCCOCCNc1nc(N2CCN(C(=O)[C@H](CCC(=O)O)n3cc(C(N)CC(C)C)nn3)CC2)nc(N2CCN(C(=O)[C@H](Cc3cc4ccccc4[nH]3)n3cc(C(N)CC(C)C)nn3)CC2)n1 (stereo not given in full) | ? | - | ? | - | 50µM
O=C(c1c2c(nc3ccccc13)C(=O)N(C1CCCCC1)C2)N1CCN(c2ccc(F)cc2)CC1 | - | . | - | - | -
Cc1cccc(C(=O)Nc2sc3c(c2C(=O)N2CCCCC2)CCC(C)C3)c1 (stereo not given) | - | . | - | - | -
COc1cc(C2Nc3cccc4cccc(c34)N2)cc(OC)c1OC(C)=O | ? | ? | 13µM | ? | ?
C=CCn1c(SCC(=O)c2ccc(O)c(O)c2)nnc1-c1cccc(OC)c1 | ? | ? | -[0.501 µM] | - | 50.1µM
N#Cc1c(Nc2ccccc2Cl)s[nH]c1=O | - | - | . | - | -
Oc1ccccc1CNc1cccc2cccnc12 | ? | ? | ? | - | -
Cc1ccc(NC(=O)CCC(=O)NNC(=O)c2ccccc2[N+](=O)[O-])c(C)c1 | - | - | 50.1µM | - | -
COc1ccc2[nH]cc(CCNC(=O)Nc3ccccc3C)c2c1 | ? | -[2.29 µM] | -[0.501 µM] | - | -
Oc1ccc(N2CCN(CC(O)c3ccccc3)CC2)cc1 (stereo not given) | 56µM | . | 8.9µM | ? | -
Cc1ccc(C2=CSC3=NCCN23)c(C)c1 | ? | - | ? | - | -
CC1=CC(c2ccccc2)n2nc(NC(=O)CCC(=O)O)nc2N1 (stereo not given) | ? | - | ? | - | ?
CC(=O)Nc1ccc(NC(=O)CSc2ccc([N+](=O)[O-])cn2)cc1 | - | . | -[12.7 µM] | - | -
CC(C)Nc1nc(NC(N)=S)nc(NC(C)C)n1 | - | - | 2.5µM | - | -
CCN1CCN(C(c2cc(OC)c(OC)c(OC)c2)c2nnnn2C(C)C)CC1 (stereo not given) | - | . | ? | - | 50µM
SMILES | JMJD2A Tudor inh | L3MBTL1 block | G9a block | HP1b chromo inh | BAZ2B block
Cn1c(=O)c2c(nc(CN3CCN(C(=O)c4ccco4)CC3)n2Cc2ccc(F)cc2)n(C)c1=O | - | . | ? | - | -
CC(=O)c1cccc(NC(=O)c2cc(-c3ccc(Cl)s3)nc3ccccc23)c1 | - | . | - | - | -
O=C(NCc1ccc(F)cc1)C1CCN(S(=O)(=O)c2ccc3c(c2)CCCN3C(=O)C2CCC2)CC1 | - | . | - | - | -
CCOC(=O)N1CCC(N2C(=O)c3ccc(C(=O)NCc4ccco4)cc3C2=O)CC1 | - | - | 70.8µM | - | -
O=[N+]([O-])c1cccc(/C=N\N2CCN(Cc3ccccc3Cl)CC2)c1 | 45µM | - | 10µM | ? | 35µM
CC1=CC(c2ccc(Cl)cc2)n2nc(NC(=O)c3ccccc3)nc2N1 (stereo not given) | - | . | 14.1µM | - | 56.2µM
Cc1ccc(-c2nc(C#N)c(NCc3cccc4c3OCO4)o2)cc1 | ? | - | 10µM | ? | ?
O=C(NCCCn1ccnc1)C(=O)NCC(c1cccnc1)N1CCN(c2ccccc2)CC1 (stereo not given) | 56µM | - | ? | - | 50µM
Cc1ccc(CN2CCCN(C)CC2)c(C)c1 | 3.2µM | - | 3.5µM | ? | 56µM
Cc1c(N/N=C(\C#N)C(=O)c2ccccc2)c(=O)n(-c2ccccc2)n1C | 56µM | ? | ? | - | 32µM
C=CCn1c(SCc2csc(-c3ccc(C)cc3)n2)nnc1-c1ccccc1OC | ? | - | 32µM | - | -
CC(C)N(C(C)C)S(=O)(=O)c1ccc(N2CCc3ccccc3C2)nc1 | - | . | ? | - | -
CCCCN(C)CC(O)Cn1cc(/C=C/C(=O)c2ccc(Br)cc2)c2ccccc21 (stereo not given) | 71µM | . | - | - | ?
C#CCOCCOCCOCCNc1nc(N2CCN(C(=O)CCCCCCCCCCNC(=O)[C@H](CCCCN)n3cc(CCO)nn3)CC2)nc(N2CCN(C(=O)CCCCCCCCCCNC(=O)[C@H](CCCCN)n3cc(CCO)nn3)CC2)n1 | 89.1µM | - | -[2.33 µM] | ? | -
O=C(CCn1cncn1)N1CCN(S(=O)(=O)c2ccc(Cl)cc2)CC1 | - | . | - | - | -
Cc1cccc(C)c1N1CCN(C(=O)Cn2cncn2)CC1 | ? | - | 17.8µM | - | -
COc1cc(NC(=O)CCCOc2cc(=O)n(C)c3ccccc23)cc(OC)c1OC | - | . | - | - | -
CC(C(=O)N(C)Cc1cccc(F)c1)N1CCN(S(=O)(=O)c2ccc3c(c2)OCCCO3)CC1 (stereo not given) | - | - | 40µM | - | -
CCCn1c2ccccc2c2cnn(CC(=O)N(CCCOC)Cc3ccco3)c(=O)c21 | - | . | - | - | -
COc1ccc2[nH]cc(CCNC(=O)Nc3ccccc3)c2c1 | ? | . | - | - | -
COc1ccc(C(CC(=O)c2ccc(C)cc2)Nc2ccc([N+](=O)[O-])cc2)cc1 (stereo not given) | ? | - | ? | - | -
COc1ccc(C(=O)C2CCCN(Cc3cccn3-c3cccnc3)C2)cc1OC (stereo not given) | - | - | - | - | -
CC1CC(C)CN(C(=O)COC(=O)c2cc([N+](=O)[O-])ccc2N2CCOCC2)C1 (stereo not given) | - | - | 79µM | - | -
Oc1ccccc1/C=N/N1CCN(c2ccccn2)CC1 | ? | - | - | - | ?
COc1ccc(-c2onc(C)c2C)cc1S(=O)(=O)N1CCc2ccccc21 | - | . | - | - | -
SMILES | JMJD2A Tudor inh | L3MBTL1 block | G9a block | HP1b chromo inh | BAZ2B block
Cc1cc(C)c2nc(N(CCCN(C)C)C(=O)c3ccc(S(=O)(=O)N4CC(C)OC(C)C4)cc3)sc2c1 (stereo not given) | - | - | ? | - | -
CC[C@H](C)C(=O)O[C@H]1C[C@@H](C)C=C2C=C[C@H](C)[C@H](CC[C@@H]3C[C@@H](O)CC(=O)O3)[C@H]21 | - | - | 15.8µM! | - | -
CCc1ccc2c(CN3CCC(C(=O)OC)CC3)cc(=O)oc2c1 | - | . | 50.1µM | - | -
O=C1C(Nc2ccccc2)=C(N2CCCCC2)C(=O)c2ccccc21 | 40µM | - | -[0.501 µM] | ? | 25µM
CC1CCCC(C)N1/N=C/c1cccc([N+](=O)[O-])c1 (stereo not given) | ? | - | - | - | -[0.457 µM]
COc1ccc(CCNC(=O)CN2CCN(c3ccccc3Cl)CC2)cc1 | - | . | - | - | -
COc1ccccc1C(c1nnnn1C(C)(C)C)N1CCCCCC1 (stereo not given) | - | - | 25µM | - | -
CCc1ccc(-c2nc(SCC(=O)NC3CCS(=O)(=O)C3)n[nH]2)cc1 (stereo not given) | - | - | -[0.501 µM] | - | -
Cc1ccc(N/N=C(\C#N)C(=O)c2ccsc2)cc1 | 35µM | - | ? | - | ?

Screening data from PubChem.
